Inconclusive results are not listed. The source made the active and inactive calls. The call rests on the fitted dose curve; in most records, active means well fitted curve in the direction sought with a large enough effect; inconclusive means small, poorly fitted or top-dose-only effect, or another doubt; inactive means no such curve, though single readings can be large; an effect the other way counts as inactive or inconclusive.
How the values were obtained:
[1] = Quantitative High-Throughput drug screen in 47 multiple myeloma cell lines against the NCATS MIPE library collection: INA6_PLB cell viability assay (AID 1918965; further: nearly all actives have a fitted effect of over 55% in size; further: potency means the concentration at half of the fitted maximal effect)
Method in brief: (§1)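 Steps: seed 500 cells per well; pin-transfer MIPE 4.0 library; incubate 48 h at 37C, 5% CO2, humidified; add CellTiter-Glo, 5 min room temperature; read luminescence.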

[2] = Quantitative High-Throughput drug screen in 47 multiple myeloma cell lines against the NCATS MIPE library collection: JJN3_DSMZ cell viability assay (AID 1918966; further: potency means the concentration at half of the fitted maximal effect; nearly all actives have a fitted effect of over 50% in size)
Method in brief: (§2)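 qHTS of the MIPE 4.0 collection: 500 myeloma cells/well, 48 h drug exposure at 37C in 5% CO2, then CellTiter-Glo for 5 min at room temperature before luminescence reading.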

[3] = Quantitative High-Throughput drug screen in 47 multiple myeloma cell lines against the NCATS MIPE library collection: Karpas25_ECACC cell viability assay (AID 1918968; further: nearly all actives have a fitted effect of over 35% in size; further: potency means the concentration at half of the fitted maximal effect)
Method in brief: as §2

[4] = Quantitative High-Throughput drug screen in 47 multiple myeloma cell lines against the NCATS MIPE library collection: KMS12PE_JCRB cell viability assay (AID 1918972); further: nearly all actives have a fitted effect of over 30% in size; further: potency means the concentration at half of the fitted maximal effect
Method in brief: as §1

[5] = Quantitative High-Throughput drug screen in 47 multiple myeloma cell lines against the NCATS MIPE library collection: KMS20_JCRB cell viability assay (AID 1918973); further: potency means the concentration at half of the fitted maximal effect; nearly all actives have a fitted effect of over 45% in size
Method in brief: as §2

[6] = Quantitative High-Throughput drug screen in 47 multiple myeloma cell lines against the NCATS MIPE library collection: KMS26_JCRB cell viability assay (AID 1918975); further: nearly all actives have a fitted effect of over 45% in size; further: potency means the concentration at half of the fitted maximal effect
Method in brief: (§3)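 Inhibition of cell viability is measured here. Each line was plated at 500 cells per well, treated with MIPE 4.0 drugs, kept 48 hours at 37C, then assayed for ATP content by CellTiter-Glo luminescence.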

[7] = Quantitative High-Throughput drug screen in 47 multiple myeloma cell lines against the NCATS MIPE library collection: MMM1_PLB cell viability assay (AID 1918976); further: potency means the concentration at half of the fitted maximal effect; nearly all actives have a fitted effect of over 35% in size
Method in brief: (§4)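 Inhibition of viability over 48 h was scored by ATP content (CellTiter-Glo) in 500-cell wells. Zero and full viability were defined by media-only and DMSO-only wells.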

[8] = Quantitative High-Throughput drug screen in 47 multiple myeloma cell lines against the NCATS MIPE library collection: NCIH929_DSMZ cell viability assay (AID 1918978); further: nearly all actives have a fitted effect of over 35% in size; further: potency means the concentration at half of the fitted maximal effect
Method in brief: as §4

[9] = Quantitative High-Throughput drug screen in 47 multiple myeloma cell lines against the NCATS MIPE library collection: OCIMY1_PLB cell viability assay (AID 1918979); further: nearly all actives have a fitted effect of over 35% in size; further: potency means the concentration at half of the fitted maximal effect
Method in brief: as §4

[10] = Quantitative High-Throughput drug screen in 47 multiple myeloma cell lines against the NCATS MIPE library collection: MM1S_ATCC cell viability assay (AID 1918980); further: nearly all actives have a fitted effect of over 45% in size; further: potency means the concentration at half of the fitted maximal effect
Method in brief: as §4

[11] = Quantitative High-Throughput drug screen in 47 multiple myeloma cell lines against the NCATS MIPE library collection: MM1R_ATCC cell viability assay (AID 1918981); further: nearly all actives have a fitted effect of over 35% in size; further: potency means the concentration at half of the fitted maximal effect
Method in brief: as §4

[12] = Quantitative High-Throughput drug screen in 47 multiple myeloma cell lines against the NCATS MIPE library collection: LP1_DSMZ cell viability assay (AID 1918982); further: nearly all actives have a fitted effect of over 35% in size; further: potency means the concentration at half of the fitted maximal effect
Method in brief: as §4

[13] = Quantitative High-Throughput drug screen in 47 multiple myeloma cell lines against the NCATS MIPE library collection: KMS28PE_JCRB cell viability assay (AID 1918983); further: nearly all actives have a fitted effect of over 35% in size; further: potency means the concentration at half of the fitted maximal effect
Method in brief: as §4

[14] = Quantitative High-Throughput drug screen in 47 multiple myeloma cell lines against the NCATS MIPE library collection: KMS34_JCRB cell viability assay (AID 1918985); further: nearly all actives have a fitted effect of over 40% in size; further: potency means the concentration at half of the fitted maximal effect
Method in brief: as §4

[15] = Quantitative High-Throughput drug screen in 47 multiple myeloma cell lines against the NCATS MIPE library collection: H1112_PLB cell viability assay (AID 1918967; further: nearly all actives have a fitted effect of over 30% in size; further: potency means the concentration at half of the fitted maximal effect)
Method in brief: as §2

[16] = Quantitative High-Throughput drug screen in 47 multiple myeloma cell lines against the NCATS MIPE library collection: KMS27_JCRB cell viability assay (AID 1918970); settings: KMS27 myeloma cells, CellTiter-Glo ATP viability, 48 h; viability (% of DMSO): at 45.8 µM (top of the series); further: nearly all actives have a fitted effect of over 30% in size; further: potency means the concentration at half of the fitted maximal effect
Method in brief: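 Viability inhibition screen, 48 h compound exposure, luminescent ATP read-out.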

[17] = Quantitative High-Throughput drug screen in 47 multiple myeloma cell lines against the NCATS MIPE library collection: KMS12BM_JCRB cell viability assay (AID 1918971); further: nearly all actives have a fitted effect of over 35% in size; further: potency means the concentration at half of the fitted maximal effect
Method in brief: as §3

[18] = Quantitative High-Throughput drug screen in 47 multiple myeloma cell lines against the NCATS MIPE library collection: MOLP8_DSMZ cell viability assay (AID 1918977); further: nearly all actives have a fitted effect of over 45% in size; further: potency means the concentration at half of the fitted maximal effect
Method in brief: as §4

[19] = Quantitative High-Throughput drug screen in 47 multiple myeloma cell lines against the NCATS MIPE library collection: L363_DSMZ cell viability assay (AID 1918984); further: nearly all actives have a fitted effect of over 40% in size; further: potency means the concentration at half of the fitted maximal effect
Method in brief: as §4

[20] = Quantitative High-Throughput drug screen in 47 multiple myeloma cell lines against the NCATS MIPE library collection: KMS21BM_JCRB cell viability assay (AID 1918974); settings: ATP luminescence, 48 h; viability: at 45.8 µM (top of the series)
Method in brief: as §2

Measured: Potency

CN1C(C(=O)Nc2ccccn2)=C(O)c2sc(Cl)cc2S1(=O)=O
inactive: [4] | [9]
active: [1] 2.64 µM | [2] 3.72 µM | [3] 2.64 µM | [5] 2.09 µM | [6] 14.8 µM | [7] 20.9 µM | [8] 1.66 µM | [10] 5.26 µM | [11] 18.7 µM | [12] 4.69 µM | [13] 4.69 µM | [14] 2.96 µM

CC(=O)NCC(=O)N1[C@H]2CC[C@H]1c1cc(Nc3ncc(C(F)(F)F)c(NC4CCC4)n3)ccc12
active: [1] 0.935 µM | [2] 2.64 µM | [15] 16.6 µM | [16] 0.166 µM | [17] 9.35 µM | [4] 0.105 µM | [5] 1.32 µM | [6] 5.26 µM | [7] 1.66 µM | [18] 2.64 µM | [8] 0.935 µM | [9] 14.8 µM | [10] 3.32 µM | [11] 2.35 µM | [12] 7.43 µM | [13] 4.18 µM | [19] 0.935 µM | [14] 0.833 µM

CCc1cc(C(C)=NOCc2ccc(C3CCCCC3)c(C(F)(F)F)c2)ccc1CN1CC(C(=O)O)C1
active: [15] 14.8 µM | [17] 18.7 µM
inactive: [1] | [18] | [9] | [10]

N#CC(=Cc1ccc(O)c(O)c1)C(=O)NCc1ccccc1
inactive: [9] | [13]
active: [1] 16.6 µM | [15] 7.43 µM | [16] 0.833 µM | [5] 8.33 µM | [7] 3.32 µM | [10] 26.4 µM | [19] 3.32 µM

CCc1nc(-c2cccc(C)c2)c(-c2ccnc(NC(=O)c3ccccc3)c2)s1
active: [1] 16.6 µM | [15] 14.8 µM | [17] 23.5 µM | [4] 6.62 µM | [10] 20.9 µM | [13] 20.9 µM
inactive: [16] | [19]

CCCCCN=C(N)NN=Cc1c[nH]c2ccc(OC)cc12
active: [1] 0.526 µM | [17] 6.62 µM | [6] 10.5 µM | [8] 13.2 µM | [13] 10.5 µM | [19] 2.09 µM | [14] 7.43 µM

Cc1cncc2cccc(S(=O)(=O)N3CCCN(C(=O)CN)C[C@@H]3C)c12
inactive: [17] | [6] | [11] | [12] | [19]
active: [1] 16.6 µM | [15] 20.9 µM | [16] 0.418 µM | [4] 16.6 µM | [13] 18.7 µM

Cc1ccc(-n2[nH]c(C)c(N=Nc3cccc(-c4cccc(C(=O)O)c4)c3O)c2=O)cc1C
inactive: [4] | [19]
active: [1] 23.5 µM | [15] 20.9 µM | [17] 23.5 µM | [7] 20.9 µM | [18] 23.5 µM | [10] 18.7 µM

Cn1cnc2c(F)c(Nc3ccc(Br)cc3F)c(C(=O)NOCCO)cc21
active: [1] 0.0187 µM | [16] 0.0074 µM
inactive: [4] | [18] | [9] | [12] | [13]

O=c1[nH]c(=O)n([C@H]2C[C@@H](O)[C@@H](CO)O2)cc1F
active: [1] 1.32 µM | [15] 4.69 µM | [16] 9.35 µM | [17] 20.9 µM | [4] 7.43 µM | [7] 18.7 µM | [10] 11.8 µM | [12] 10.5 µM | [13] 20.9 µM

c1cc(CN2CCCNCCNCCCNCC2)ccc1CN1CCCNCCNCCCNCC1
inactive: [1] | [15] | [16] | [17] | [6] | [13] | [19] | [14]

CC(=O)C1=C(O)C=C2Oc3c(C(C)=O)c(O)c(C)c(O)c3C2(C)C1=O (centres undefined)
inactive: [1] | [15] | [17] | [8] | [9] | [10] | [11] | [13]

CC(C)OC(=O)[C@H](C)N[P@](=O)(OC[C@H]1O[C@@H](n2ccc(=O)[nH]c2=O)[C@](C)(F)[C@H]1O)Oc1ccccc1
active: [17] 1.66 µM
inactive: [1] | [3] | [4] | [6] | [18] | [8] | [9] | [10] | [12] | [14]

CON=C(C(=O)N[C@@H]1C(=O)N2C(C(=O)O)=C(Cn3ccc(=N)n3CCO)CS[C@H]12)c1csc(N)n1
not listed: [2] | [3] | [5] | [7] | [9] | [18]
inactive: all other assays above

O=C(O)C[C@H](O)C[C@H](O)C=Cc1c(C2CC2)nc2ccccc2c1-c1ccc(F)cc1
active: [1] 4.18 µM | [15] 13.2 µM | [16] 3.32 µM | [4] 3.72 µM | [6] 18.7 µM | [7] 14.8 µM | [18] 4.69 µM | [8] 3.72 µM | [10] 5.26 µM | [11] 5.9 µM | [13] 14.8 µM | [19] 5.26 µM
